The text below walks through data of PubChem BioAssay AID1671188 (National Center for Advancing Translational Sciences (NCATS), 2021).

Each structure is given as a SMILES string. The whole screen tested about 100,000 compounds, of which about 250 (0.25%) were called active. Another 7% or so got no clear call; they are omitted. For the sample, actives were picked, then their nearest neighbours and some compounds at random. Values without a mark were called inactive. The call rests on the fitted dose curve; in most records, active means well fitted inhibition curve with a large enough effect; inconclusive means small, poorly fitted or top-dose-only effect; inactive means flat fitted curve, though single readings scatter.
On the % scale 0 is the no-effect control and ±100 the full control effect; potency means the concentration at half of the fitted maximal effect.

For the assay, the target named is Alanine aminotransferase 2 (Homo sapiens) (UniProt Q8TD30). Briefly: Primary qHTS assay for inhibitors of Glutamate pyruvate transaminase 2 (GPT2). Further: nearly all actives have a fitted effect of over 60% in size. As to conditions: Recombinant GPT2, coupled pyruvate oxidase/HRP Amplex Red fluorescence; series mostly up to 57.7 µM; activity change, negative = inhibition: at the top concentration. In short, it runs like this: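 Fluorescence read-out: pyruvate from GPT2 turnover coupled to pyruvate oxidase, HRP and Amplex Red (0.2mM ThPP, 0.2U/mL PO and HRP, 50uM Amplex final). Substrates 250uM a-KG, 2mM L-alanine; enzyme 10ng/uL; 30 min RT.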
Chain of Alanine aminotransferase 2 (Homo sapiens) (Q8TD30 whole entry, looked up): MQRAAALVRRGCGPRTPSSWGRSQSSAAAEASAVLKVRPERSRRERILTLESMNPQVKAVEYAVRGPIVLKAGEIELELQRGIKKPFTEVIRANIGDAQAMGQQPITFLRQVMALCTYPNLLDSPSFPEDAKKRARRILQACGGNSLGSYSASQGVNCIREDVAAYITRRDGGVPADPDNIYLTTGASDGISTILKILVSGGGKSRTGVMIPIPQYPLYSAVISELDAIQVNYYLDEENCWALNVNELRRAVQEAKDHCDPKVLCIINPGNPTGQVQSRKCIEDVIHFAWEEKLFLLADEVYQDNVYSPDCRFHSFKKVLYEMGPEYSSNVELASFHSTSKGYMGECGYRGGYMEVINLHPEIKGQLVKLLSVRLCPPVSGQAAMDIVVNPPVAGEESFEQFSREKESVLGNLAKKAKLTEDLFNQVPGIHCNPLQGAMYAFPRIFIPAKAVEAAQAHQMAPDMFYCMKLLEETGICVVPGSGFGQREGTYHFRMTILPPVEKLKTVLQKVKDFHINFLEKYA
A general note: In qHTS, concentration-response curves come from the screen itself.
As to `O=C1C[C@H]2CC[C@@H](CN1)N2C(=O)c1csc2nc(-c3ccccc3Cl)cn12`, the outcome was inactive.

With `COC1CN(c2ccc(C)cc2)C12CCN(C(=O)Cc1cccc(F)c1)CC2` (centres undefined), the outcome was inactive. As to `COc1cccc(N2C(=O)NC(=NC3CCCCC3)C23CCN(CC2CCCCC2)CC3)c1`, the “activity change, negative = inhibition” value is -2.84%. On to `Cc1nc(C)c(C)c(N2CCCC(c3nccn3Cc3ccccc3)C2)n1` (centres undefined), for which the “activity change, negative = inhibition” value was 1.46%. For the compound `C=CCN(C)C(=O)C[C@@H]1c2nc(NC(=O)c3ccc(C(C)(C)C)cc3)sc2C[C@@H]2[C@](C)(CO)[C@H](O)CC[C@]21C`, the result was inactive. Take `COCCn1nc2n(c1=O)CCN(C(=O)c1ccco1)CC2`: the result was inactive. As for `Cc1cc2nc3n(c(=O)c2n1CC(=O)Nc1ccc2c(c1)OCO2)CCCCC3`, the result was inactive. Turning to `CC1(C(=O)N2CCN(c3ccccn3)CC2)CCCc2cnc(Nc3cccnc3)nc21` (centres undefined), the “activity change, negative = inhibition” value was -3.53% [at 88.5 µM]. As for `Cc1nc(-c2c3n(c(=O)n(Cc4ccc(F)c(F)c4)c2=O)CCCC3)no1`, the “activity change, negative = inhibition” value is -0.648%. With `COc1cccc(CN2C(=O)OC3(CCN(C(=O)C4CCC(OC)CC4)CC3)C2(C)c2cccnc2)c1` (centres undefined), the “activity change, negative = inhibition” value is -4.1%. In the case of `C#CCNC(=O)c1cn2cc(-c3ccccc3)sc2n1`, the outcome was inactive. With `COCCC1(CO)CCCN(C(=O)c2ccc(S(N)(=O)=O)cc2)C1` (centres undefined), the “activity change, negative = inhibition” value was 4.37%.

Consider `CC(C)Cc1cc(CNc2nc(C(C)(C)C)nc3c2cnn3C)no1`, for which the outcome was inactive.

As for `COc1ccc(CC(=O)NC2CCN(Cc3ccc(-c4ccccc4OC)cc3)C2)cc1` (centres undefined), the “activity change, negative = inhibition” value is -5.21%. Consider `CCC1=C(C(=O)OC)C(c2ccccc2)N2C(CC(=O)N3CCCC3)=CSC2=N1` (centres undefined), for which the result was inactive. Consider `Cc1ccc2c(C)c(C(=O)N3CCCC3c3nc(C(C)C)no3)oc2c1C` (centres undefined), for which the “activity change, negative = inhibition” value is 3.09%.

With `CN(C)C(=O)NC1CCN(c2nc3ncccc3o2)CC1`, the “outcome” value is “inactive [at 88.5 µM]”. On to `CC(=O)c1ccc(NC(=O)O[C@@H]2CO[C@H]3[C@@H]2OC[C@@H]3Nc2nccc(-c3ccco3)n2)cc1`, for which the “activity change, negative = inhibition” value is -11.1%. Turning to `O=C(NCc1ccncc1)c1ccc(CN2C(=O)NC3(CCS(=O)(=O)CC3)C2=O)cc1`, the outcome was inactive. For the compound `O=C(NCc1cccc(Cl)c1)c1ccc2nnc(Cc3ccc(Cl)cc3)n2c1`, the “activity change, negative = inhibition” value is 1.38%. Consider `C=CCn1cc2c3c(cccc31)[C@H](CC(C)C)N[C@H](C(=O)NCC1CC1)C2`, for which the “activity change, negative = inhibition” value is -3.39% [at 88.5 µM]. Take `NC(=O)c1cccnc1N1CCN(CC2(O)CNCCOC2)CC1` (centres undefined): the “activity change, negative = inhibition” value was -3.06%. As to `CC(=O)N[C@@H]1C=C(C(=O)N[C@H](CC(C)C)C(N)=O)C[C@@H](O)[C@@H]1O`, the “activity change, negative = inhibition” value is -4.69% [at 88.5 µM]. As for `COc1cccc(-c2ccc(C(=O)N3CCC(NC(=O)c4ccccc4OC)CC3)cc2)c1`, the result was inactive.

Take `CC(C)C(=O)NC1CCCc2c1[nH]c1c(Cl)cccc21` (centres undefined): the “activity change, negative = inhibition” value was -0.0645%. Turning to `COc1ccc(C(=O)N2CC[C@@H](CC(=O)O)[C@@H](CCN3C[C@@H]4C[C@H](C3)c3cccc(=O)n3C4)C2)cc1`, the “activity change, negative = inhibition” value is -10.5%.

`CC(C)c1noc(-c2cn(C3CCN(C(=O)c4cccc(C#N)c4)C3)nn2)n1` (centres undefined): the result was inactive. For `COCCN1C(=O)CCC2(C(=O)NCc3cn[nH]c3C)CCCC=C12` (centres undefined), the “activity change, negative = inhibition” value was -8.64%. `O=C1COCC2(CN(c3ccc(C(F)(F)F)cn3)C2)CN1c1cccnc1`: the “activity change, negative = inhibition” value is -31.6% [at 88.5 µM]. Turning to `Cc1noc(C)c1-c1cc2c(cc(C)n2C)c(NCCCn2ccnc2)n1`, the “activity change, negative = inhibition” value is -9.58% [at 88.5 µM].

`O=C1NCCOCCN(S(=O)(=O)c2cccs2)[C@@H]2CCCC[C@H]12`: the “activity change, negative = inhibition” value is 3.21%. Consider `Cc1cc(S(=O)(=O)NCC2CCOCC2)ccc1F`, for which the outcome was inactive. For the compound `NC(=O)c1cccc(-c2ncc3c(n2)OCCN(CC2CC2)C3=O)c1`, the “outcome” value is “inactive [at 88.5 µM]”. Regarding `Cc1cc2ncc(C(=O)NCC3CC3)cn2n1`, the “activity change, negative = inhibition” value was -7.15% [at 88.5 µM]. As for `CNCC(O)c1ccc(O)c(O)c1` (centres undefined), the Potency was 6.31 µM (active). As for `O=C(C1COc2ccccc2O1)N1CCc2c(nc3cc(-c4ccccc4)[nH]n3c2=O)C1` (centres undefined), the “activity change, negative = inhibition” value is -6.07%. As to `COc1ccc(-c2nnc(C[C@@H]3C[C@@H](C(C)C)[C@H](CN4CCC(C(N)=O)CC4)C=C3C)o2)cc1`, the outcome was inactive. With `CCCNC(=O)N1CCn2nnc(CCC(=O)N3CCOCC3)c2C1`, the “activity change, negative = inhibition” value was 0.613%. For `Cc1ccc(C(=O)N2C[C@@H](Oc3ccccc3)C[C@H]2C(=O)N2CCCC2)cn1`, the “activity change, negative = inhibition” value is -20.6%.

For `COC(=O)CNC(=O)C1CN(c2ccccc2)C(=O)N1` (centres undefined), the “outcome” value is “inactive [at 88.5 µM]”. Same read-out and setting: next, `COc1ccc(-c2cc(-c3cccc4[nH]ncc34)cn3cncc23)cn1`: “inactive”. On to `COCCOc1ccnc(-c2noc([C@@H]3CCCN3Cc3ccc(Cl)cc3)n2)c1`, for which the “outcome” value is “inactive [at 88.5 µM]”.

Take `Cc1ccc(S(=O)(=O)CCNC(=O)c2cc3n(n2)CCCNC3)cc1`: the result was inactive. With `CN1CCN(C(=O)c2ccc3oc(-c4ccncc4Cl)nc3c2)CC1`, the “activity change, negative = inhibition” value was 0.757%. Regarding `Cc1cc(C)c(C(=O)N2CCOC(Cc3ccc(F)cc3)C2)o1` (centres undefined), the “activity change, negative = inhibition” value was 1.05%. Regarding `COc1ccc(-n2nc(C)c([C@H]3C=C[C@@H](OC(=O)Nc4cccc(F)c4)C3)c2C)cc1`, the outcome was inactive. For `CN(C)C(=O)c1ccc2oc(-c3ccnc(Cl)c3)nc2c1`, the outcome was inactive. For `O=C(Nc1cccc(F)c1)N1CCC2(CC1)SCC(=O)N2Cc1ccco1`, the “activity change, negative = inhibition” value was 2.45%. Take `O=C(c1ccc(F)cc1)N1CCCC(C(=O)N2CCCC2c2nc3ccncc3[nH]2)C1` (centres undefined): the “activity change, negative = inhibition” value is 2.57%. In the case of `FC(F)(F)c1ccc(CN2CCn3c(nnc3-c3ccccc3)C2)cc1`, the “activity change, negative = inhibition” value was -4.47%.

For the compound `O=C1NC2(CCN(Cc3ccc(F)cc3)C2)OCc2ccccc21` (centres undefined), the “outcome” value was “inactive [at 88.5 µM]”. In the case of `O=C(c1cccc(Cl)c1)N1CCC(C(=O)N2CCC(N3CCOCC3=O)CC2)CC1`, the outcome was inactive. Turning to `O=C(Cc1ccc(F)cc1)N1CCC(C(=O)N2CCC(c3nc4ncccc4[nH]3)CC2)C1` (centres undefined), the “activity change, negative = inhibition” value was 1.34%. As for `O=C(CCn1cnnn1)N1CCC(N2C(=O)C3(CCCC3)C2c2ccccc2)CC1` (centres undefined), the outcome was inactive.
